Hit rate of the full screen: of about 290,000 compounds, about 27,000 (9.3%) were called active. What follows is part of a selection rich in actives, with near analogues and random picks from the rest. Unmarked numbers belong to inactive results. No stated cut-off is given here; in the data, active means inhibition mostly above about 28% (no sharp cut-off); inactive means mostly below about 43%.

This passage reports inhibition results from PubChem BioAssay AID2315 (National Center for Advancing Translational Sciences (NCATS), 2010).

This assay is described as follows: A qHTS for Small Molecule Inhibitors of Shiga Toxin. Further: 0% is about no effect. To be noted: Vero cells, Shiga toxin protein synthesis inhibition reporter; at 38.7 µM, hits give high values. (In qHTS, concentration-response curves come from the screen itself.)
As for `O=C(Nc1ccncc1)c1ccc(Cl)c([N+](=O)[O-])c1`, the inhibition was -0.478%.

In the case of `C/C(=N/NC(=O)c1ccncc1)c1ccc2c(c1)OCO2`, the inhibition was 1.65%.

Turning to `CC(C)CC(=O)N1CCN(Cc2cccc(Cl)c2)CC1`, the inhibition is -12.6%.

Take `COc1ccccc1C1/C(=C(/O)c2ccc(OC(C)C)cc2)C(=O)C(=O)N1c1cc(C)on1` (stereo not given): the inhibition is -22.9%.

In the case of `O=C(CSc1nnc2n1CCCN2)c1ccccc1`, the inhibition was 53.5% (active).

On to `Cc1ccc2nc(-c3ccc(NC(=O)c4cccnc4)cc3)oc2c1`, for which the inhibition is 142% (active).

For the molecule `Cc1c(CCC(=O)O)c(=O)oc2c(C)c(OCc3ccccc3Cl)ccc12`, the inhibition was -3.03%.

With `COc1ccc(CCNC(=O)CS(=O)(=O)Cc2nc(-c3ccc(C)cc3)oc2C)cc1OC`, the inhibition is 3.34%.

As for `O=c1ccc2cc(S(=O)(=O)NCCCc3ccccc3)ccc2[nH]1`, the inhibition was 3.55%.

`Cc1cccc(NC(=O)C2CCCN(C(=O)NCc3ccccc3)C2)c1C` (stereo not given): the inhibition was 14.7%.

Consider `COc1ccc(C2=NS(=O)(=O)N(C)C(C(=O)N3CCCCC3)=C2)cc1`, for which the inhibition is -2.94%.

As for `CC(C)CNS(=O)(=O)c1ccc(CCC(=O)NCc2ccc(Cl)cc2)cc1`, the inhibition is -10.9%.

Take `CN(CC(=O)Nc1ccccc1C(F)(F)F)C(=O)Cc1ccccc1F`: the inhibition was 16.3%.

For `CCOC(=O)C1CN(S(=O)(=O)c2ccc(OC)cc2)c2cc(Cl)ccc2O1` (stereo not given), the inhibition is -12.8%.

`O=C(NCCN1CCOCC1)c1ccc(/C=C2\Sc3ccccc3N(Cc3ccc(F)cc3)C2=O)cc1`: the inhibition was -4.17%.

In the case of `COc1ccc(OC)c(/C=C/C(=O)OCC(=O)Nc2ccc3c(c2)OCCO3)c1`, the inhibition is -11%.

As to `CCOC(=O)C1(CCOc2ccccc2)CCN(C(=O)c2cncs2)CC1`, the inhibition is -4.69%.

As for `CC(=O)c1cc(-c2ccccc2)n(CCC(=O)NC2CCCCCC2)c1C`, the inhibition is 10.9%.

Turning to `Cn1c(=O)c2c(SCC(=O)NCC3CCCO3)nc(CC(C)(C)C)nc2n(C)c1=O` (stereo not given), the inhibition is -7.65%.

On to `COc1ccc(C(=O)Nc2ccc(CN3CCOCC3)cc2)cc1`, for which the inhibition was 80.4% (active).

Turning to `O=C(O)C1CC=CCC1C(=O)NCCc1ccccc1` (stereo not given), the inhibition is 5.17%.

As for `c1csc(-c2nnc(COc3ccc4c(c3)OCO4)o2)c1`, the inhibition is 100% (active).

On to `CCOc1nc(-c2ccc(OC)cc2)ccc1-c1noc(-c2cc(OC)c(OC)c(OC)c2)n1`, for which the inhibition was 11.8%.

As for `Nc1nc(CC(=O)CSc2ccc(Cl)cc2)nc(Nc2ccc(F)cc2)n1`, the inhibition was -6.2%.

In the case of `CCc1cc(=O)oc2c(C)c(OCC(=O)N3CC[C@@]4(O)CCCC[C@H]4C3)ccc12`, the inhibition is -4.55%.

Turning to `CCS(=O)(=O)N1Cc2ccccc2CC1C(=O)Nc1nc2ccc(F)cc2s1` (stereo not given), the inhibition is 99.4% (active).

With `O=C(CSc1nnc2c(n1)[nH]c1ccccc12)NC1CCCCC1`, the inhibition was -11%.

On to `COc1cccc(N(C(=O)c2snc(C(N)=O)c2N)C(C(=O)NCC2CCCO2)c2c[nH]c3ccccc23)c1` (stereo not given), for which the inhibition was -11.7%.

Turning to `O=C(CSc1ccc(-c2cccs2)nn1)Nc1ccccc1F`, the inhibition was 32.3%.

For the molecule `COc1ccc(C2=NN(c3nc4ccccc4s3)C(=O)C2)cc1`, the inhibition was 72.3% (active).

On to `Cc1cc(C)cc(NC(=O)CN2C(=O)c3ccccc3C2=O)c1`, for which the inhibition is -7.16%.

In the case of `Cc1cc2nc(C)n(CCCNC(=O)Nc3ccccc3)c2cc1C`, the inhibition is 9%.

With `C/C(=N\Nc1ncc(Cl)cc1Cl)c1ccc(S(=O)(=O)NCc2ccco2)cc1`, the inhibition was 144% (active).

On to `COc1ccc(C2CC(c3cccs3)=NN2c2nc(C)c(C(C)=O)s2)cc1OC` (stereo not given), for which the inhibition is 15.6%.

For `Cn1nccc1C(=O)N1CCCC(C(=O)c2ccc(Oc3ccccc3)cc2)C1` (stereo not given), the inhibition was -15.3%.

`O=C(CCc1nnc2ccc(NCc3ccco3)nn12)Nc1cc(F)ccc1F`: the inhibition was -6.06%.

Take `Cc1cc(C)cc(NS(=O)(=O)Cc2ccccc2)c1`: the inhibition was 40.6%.

Take `O=C(Nc1ccc([N+](=O)[O-])cc1)C1(c2ccccc2)CCOCC1`: the inhibition is -4.2%.

For the molecule `Cc1ccc(NC(=O)C2CCCN2S(=O)(=O)c2cccc3cccnc23)c(C)c1` (stereo not given), the inhibition was -11.1%.

As to `Cc1cnc(NC(=O)c2ccc(Cl)nc2)s1`, the inhibition was 109% (active).

With `N#Cc1cccc(CN2CCC(=O)N(CCO)CC2)c1`, the inhibition is 2.03%.

Take `O=C(Cc1ccccc1)Nc1cccc(NC(=O)c2ccccc2)c1`: the inhibition was -14.6%.

`O=C(Nc1ccc(C(=O)NCc2ccccc2Cl)cc1)C1=CSCCO1`: the inhibition is 47.1% (active).

`O=C(Nc1cc2ccccc2oc1=O)C1CCCCC1`: the inhibition was 55.5% (active).

In the case of `Cc1ccc2c(c1)N(CC(=O)NCCCN1CCCCC1)C(=O)c1cccnc1O2`, the inhibition is 2.73%.

For the molecule `COC(=O)/C(C#N)=C/c1occc1C`, the inhibition is -2.66%.

As for `Cn1cc(C(=O)c2ccc(Cl)cc2Cl)cc1C(=O)NN`, the inhibition is -5.33%.

Take `Cn1c(Cc2cccs2)nnc1SCC(=O)Nc1ccccc1`: the inhibition is -7.01%.

As for `CCOc1ncccc1C(=O)OCc1cn2cc(Cl)ccc2n1`, the inhibition is 18.7%.

Take `COc1ccc(N(Cc2ccc(N(C)C)cc2)C(=O)c2ccc(S(C)(=O)=O)cc2)cc1`: the inhibition was -10.5%.

In the case of `O=C1/C(=C/c2cccs2)SC(=S)N1C1CCS(=O)(=O)C1` (stereo not given), the inhibition was -16.1%.

As to `O=C(NCCCn1ccnc1)c1cc(Br)c(Br)s1`, the inhibition was -8.29%.

Regarding `Brc1cccc(-c2nnc3n2CCC3)c1`, the inhibition is -4.22%.

Regarding `O=S(=O)(/N=C(/Nc1ccccn1)c1ccccc1)c1ccc(Cl)cc1`, the inhibition is 14.8%.

On to `COc1cc2ccccc2cc1C(=O)Nc1nc(C)c(C(C)=O)s1`, for which the inhibition is 69.5% (active).

With `COc1cccc(C(=O)Nc2cc3c(cc2Br)OCCCO3)c1`, the inhibition is 95.9% (active).

For `O=C(Nc1ccccc1-c1ccccc1)c1cccs1`, the inhibition is -12.5%.

Turning to `O=C(Nc1nnc(-c2ccc(F)cc2)s1)c1c(F)cccc1Cl`, the inhibition is 3.43%.

`CCC1CCCCN1C(=O)CSc1nc2c(c(=O)n1C)SC(C)C2` (stereo not given): the inhibition was -5.97%.

As for `Cc1c(Cl)cccc1NC(=S)NCC(O)c1ccccc1` (stereo not given), the inhibition was 8.12%.

On to `Cc1cc(-c2csc(N)n2)c(C)n1-c1ccccc1`, for which the inhibition was 34.4%.

Consider `CCOc1ccc(Nc2nc(Cl)nc(N3CCN(c4ccc(OC)cc4)CC3)n2)cc1`, for which the inhibition was -1.73%.

For `Cc1c(NC(=O)c2cc(-c3ccc(Br)cc3)on2)c(=O)n(-c2ccccc2)n1C`, the inhibition is 20%.

Consider `COc1ccc(C(CNCC(=O)Nc2ccccc2F)N(C)C)cc1` (stereo not given), for which the inhibition is 7.34%.

For the molecule `O=C(COc1ccccc1)N1CCc2ccccc2C1`, the inhibition is 38.7%.

As for `O=C(N/C(=C\c1ccc(O)cc1)C(=O)N1CCCCC1)c1ccccc1`, the inhibition is 11.3%.

`C=C(C)COc1ccc(-c2ncncc2-c2ccc(OC)cc2)c(O)c1`: the inhibition was -1.7%.

For `COc1cc(SC)ccc1C(=O)N(Cc1ccccc1)c1ccccc1`, the inhibition was -14.7%.

Take `Cc1cccc(CN2CCC(n3nccc3NC(=O)c3ccccc3C)CC2)n1`: the inhibition was -8.84%.

`COc1ccc(Nc2oc(-c3ccccc3Cl)nc2C#N)cc1`: the inhibition was 20.6%.

Regarding `CCCCCNC(=O)Cc1ccc(OC)cc1`, the inhibition is 35.5%.

Take `COc1ccc(C(=O)CSc2nccc(=O)[nH]2)cc1`: the inhibition is 11%.

`CC(C)c1ccc(N(C(=O)c2ccco2)C(C(=O)NC2CCCC2)c2cccnc2)cc1` (stereo not given): the inhibition was 22.5%.

For the molecule `CC(NC(=O)COC(=O)c1ccc2c(c1)OCO2)c1ccccc1` (stereo not given), the inhibition was 17.4%.

`CCN(C(=O)C1CCCN(c2nc(-c3ccc(OC)cc3)no2)C1)c1ccc(OC)cc1` (stereo not given): the inhibition was 9.76%.

As for `O=S(=O)(c1cccc(-c2cn3ccccc3n2)c1)N1CCCC1`, the inhibition was 16.7%.

With `CC(CC(=O)N1CCN(S(=O)(=O)c2ccccc2)CC1)n1cncn1` (stereo not given), the inhibition is -9.3%.

Regarding `CN1CCN(CC(=O)Nc2sc3c(c2C#N)CCC(C(C)(C)C)C3)CC1` (stereo not given), the inhibition is -10.4%.

For `COc1cccc(CC2(CO)CCCN(CC3=Cc4cc(OC)ccc4OC3)C2)c1` (stereo not given), the inhibition was -9.4%.

As to `O=[N+]([O-])c1ccc(O)c(/C=N/Nc2ccccc2[N+](=O)[O-])c1`, the inhibition is 33.7% (active).

For the molecule `O=[N+]([O-])c1ccccc1Nc1ccc(O)cc1`, the inhibition is -30.1%.

As for `Cc1onc(C(=O)Nc2ccc3c(c2)OCO3)c1[N+](=O)[O-]`, the inhibition was 62.7% (active).

For the molecule `COc1ccc(-c2noc(C(C)NS(=O)(=O)c3ccc(NC(C)=O)cc3)n2)cc1` (stereo not given), the inhibition is -7.2%.

Consider `COc1ccc(C2CC(c3cccs3)=Nc3ccccc3S2)cc1OC` (stereo not given), for which the inhibition is 41.1% (active).

With `COc1ccc(OC)c(NC(=O)C2CCCN2S(=O)(=O)c2cccc3nsnc23)c1` (stereo not given), the inhibition was -4.24%.

On to `c1ccc(CN=C2Nc3ccccc3CS2)nc1`, for which the inhibition is 59.8% (active).

Consider `Cc1nc(C(=O)Nc2ccc(Cl)cc2)sc1C1(C)CC(c2ccccc2)=NO1` (stereo not given), for which the inhibition is -2.44%.

In the case of `Cc1ccc(C(=O)NC2CCN(C(=O)Nc3ccccc3Cl)CC2)cc1`, the inhibition is -5.62%.

Take `COc1cccc(/C=C/c2ccc3ccccc3n2)c1OC(C)=O`: the inhibition is 42.7% (active).

Consider `O=C1N=C(N2CCc3ccccc3C2)S/C1=C\c1ccc(O)cc1`, for which the inhibition is 33%.

As to `CCOC(=O)Cc1csc(NC(NC(=O)OCC)(C(F)(F)F)C(F)(F)F)n1`, the inhibition is -12.7%.

`Cc1ccc(S(=O)(=O)NCCC(=O)Nc2ccc(C)c(Cl)c2)cc1C`: the inhibition was -2.35%.

Regarding `C=C(C)C(=O)Nc1cccc(C(C)=O)c1`, the inhibition is -10.8%.

Take `COc1ccc(CN(C)C(=O)CC(c2ccccc2)c2ccccc2)cc1`: the inhibition is 6.72%.

For the molecule `Clc1ccc(Cc2nnc(-c3cccs3)o2)cc1`, the inhibition was 12.1%.

What is called inhibition is the drop in the measured response relative to a control, in per cent.
